Inhibition data for eleven molecules are collected here from ChEMBL document CHEMBL4513146, “CO-ADD screening of Karazin Kharkiv National University (Ukraine) compounds”.

One experiment concerns Klebsiella pneumoniae. The following applies: Concentration 32 ug.mL-1;; ASSAY_TEST Inhibition of Bacterial Growth; detection method Absorption (OD600); MEDIA CAMHB; plate type 384well; NBS; CORNING #3640; time 18 hr.
In another experiment the test system is Candida albicans. The following applies: Concentration 32 ug.mL-1; ASSAY_TEST Inhibition of Fungal Growth; detection method Absorption (OD530).
The test system of a further experiment is Cryptococcus neoformans. The following applies: Concentration 32 ug.mL-1; ASSAY_TEST Inhibition of Fungal Growth; detection method Resazurin; Absorption (OD600-OD570); plate type 384well; NBS; CORNING #3640.

Structures are written as SMILES. Results with a measured potency or affinity are listed apart.

In the case of `CC(C)c1nnc2c(SCC(=O)Nc3ccc(F)cc3F)nc3ccccc3n12`, the Inhibition was 13.12% in the experiment with Klebsiella pneumoniae, -0.24% in the experiment on Candida albicans and -26.87% with Cryptococcus neoformans.
For `COc1ccc(NC(=O)c2ccc3nn(CC(=O)N4CCN(c5ccccc5)CC4)c(=O)n3c2)cc1`, in that order: 0.73%, 1.58% and -6.91%.
For `O=C(Cn1nc2ccc(SCc3ccc(Cl)cc3)nn2c1=O)NCc1ccccc1`, in that order: 6.87%, 25.95% and -17.55%.
On to `Cc1ccc(Sc2nccn3c(=O)n(CC(=O)N4CCN(c5ccccc5)CC4)nc23)c(C)c1`, for which the results for the Inhibition in the experiment with Klebsiella pneumoniae, with Candida albicans and with Cryptococcus neoformans were 2.5%, 3.52% and -7.85%, respectively.
For the molecule `CC(=O)c1ccc(NC(=O)Cn2nc3c(SC4CCCCC4)nccn3c2=O)cc1`, the Inhibition in the experiment on Klebsiella pneumoniae is given as 4.71%; with Candida albicans, 0.5%; with Cryptococcus neoformans, -15.4%.
As to `O=S(=O)(c1ccc2nncn2c1)N(Cc1cccc(F)c1)c1ccc(F)c(F)c1`, the values for the Inhibition in the experiment on Klebsiella pneumoniae, with Candida albicans and in the experiment on Cryptococcus neoformans were 13.11%, 5.52% and -5.3%, respectively.
For `Cc1nnc2c(=S)[nH]c3ccccc3n12`, in that order: 21.93%, -0.01% and -43.69%.
For `O=C(Cn1nc2c(Oc3ccccc3)nccn2c1=O)Nc1cc(F)ccc1F`, the results for the Inhibition in the experiment on Klebsiella pneumoniae, in the experiment on Candida albicans and in the experiment on Cryptococcus neoformans were -4.08%, -0.69% and -9.47%, respectively.
For `O=C(CSc1nnc2c(=O)n(-c3cccc(F)c3)ccn12)NCCc1ccccc1`, in that order: -3.34%, 5.41% and -10.18%.
Turning to `CCOc1ccccc1NC(=O)Cn1nc2c(Sc3ccccc3)nccn2c1=O`, the figures for the Inhibition in the experiment with Klebsiella pneumoniae, in the experiment on Candida albicans and with Cryptococcus neoformans were 3.54%, -0.33% and -18.53%, respectively.
`Cc1nnc2c(=O)n(CC(=O)Nc3ccc(C(C)C)cc3)c3ccccc3n12`: the Inhibition in the experiment with Klebsiella pneumoniae is listed as 15.67%; in the experiment on Candida albicans it was 5.98%; in the experiment on Cryptococcus neoformans, -14.04%.
